BaF3 parental – reduces parental Ba/F3 cell viability, JAK2V617F counter-screen. CellTiter-Glo ATP luminescence. inhibition, % at 5.6 µM. 1.1% of 220,000 active. AID 1486;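 active = inhibition above a per-campaign cutoff, the mean inhibition of all tested compounds plus 3 SD, cut at about 27% in these data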;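 also: 0% = DMSO wells and 100% = JAK Inhibitor I control wells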
APP transl inh – APP translation inhibition | SH-SY5Y APP 5'UTR-luciferase reporter, luminescence | inhibition, % at 2 µM | 0.82% of 190,000 active;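 active = inhibition above a set limit, derived from the sample mean plus 3 SD, cut at about 45% in these data; inconclusive = one replicate passes the limit while the other fails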
IEC-6 tox – kills IEC-6 intestinal cells in KLF5 counter-screen; inhibition, % at 5 µM; IEC-6 cytotoxicity, luminescence viability; AID 1825; 0.78% of 290,000 active;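 also: 0% = plate median of test compound wells and 100% = cytotoxic reference compound wells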
Ba/F3 V617F tox – reduce viability of Ba/F3 cells dependent on JAK2V617F; Ba/F3 EpoR-JAK2V617F viability, ATP luminescence; inhibition, % at 5.6 µM; 1.1% of 220,000 active;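 active = inhibition above the campaign mean plus 3 SD over all tested compounds, cut at about 24% in these data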;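 also: cytokine-independent growth of Ba/F3 cells driven by EpoR plus mutant JAK2; 0% = DMSO-treated cells and 100% = JAK inhibitor I control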
KLF5 inhibitor – kruppel-like factor 5 inhibition; AID 1700; 0.23% of 290,000 active; DLD-1 KLF5 promoter-luciferase reporter, luminescence; inhibition, % at 5 µM;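 active = inhibition above a per-plate limit of that plate's mean compound inhibition plus 3 SD, cut at about 60% in these data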;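 also: 0% = DMSO wells and 100% = LY294002 at 200 µM; higher means less KLF5 promoter-driven luciferase light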
aSyn UTR inh – MLPCN primary screen, SNCA 5' untranslated region; 0.82% of 300,000 active; AID 1813; alpha-synuclein 5'UTR reporter, inhibitor activity; inhibition, % (tested at 7.5 µM); in the data active = inhibition above about 60%; inconclusive = no clear call, values can overlap the other calls;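 also: H4 neuroglioblastoma cells stably carrying SNCA 5'UTR luciferase fusion; 0% = DMSO wells and 100% = positive control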
IEC-6 tox confirm – confirmation of cytotoxic compounds in rat IEC-6 intestinal epithelial cells; AID 1907; shares compounds with IEC-6 tox; IEC-6 rat intestinal epithelial viability, luminescence; 63% of 1,900 active; inhibition, % at 5 µM;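 also: 0% = vehicle and 100% = reference cytotoxic drug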
Active calls of the source: *; ? = inconclusive; · = no result shown. Hits are enriched below; roughly 2.2% of the tested compounds scored in any of these assays. Rule as the data show it, unless noted: active = inhibition above about 22%; inactive = the rest.

SMILES | BaF3 parental | APP transl inh | IEC-6 tox | Ba/F3 V617F tox | KLF5 inhibitor | aSyn UTR inh | IEC-6 tox confirm
CN1CCc2cc3c(c4c2[C@H]1[C@H](O)c1ccccc1-4)OCO3 | 65* | 4 | 44* | 65* | -8 | 0 | 5
O=[N+]([O-])c1nn(-c2ccc3c(c2)OCCO3)n(O)c1=Nc1ccc(Cl)cc1 | 3 | 14 | -11 | -4 | 21 | 12 | ·
N#Cc1nccnc1S(=O)(=O)c1cccs1 | 35* | · | 40* | 92* | -10 | -48 | 82*
O=C(CC1(O)C(=O)N(C/C=C/c2ccccc2)c2ccccc21)c1ccccn1 (stereo unspecified) | 93* | 57* | 89* | 92* | -8 | -53 | 32*
CN(CC1CCCO1)S(=O)(=O)c1ccc(C(=O)Nc2nc(-c3ccccn3)cs2)cc1 (stereo unspecified) | 61* | 74* | 57* | 70* | 56 | · | 52*
CCn1cc(C(=O)NC2CCCc3c2cnn3-c2cccc(C)c2C)cn1 (stereo unspecified) | · | · | 22* | · | 44 | -16 | 14
N#C/C(=N\Nc1cccc([N+](=O)[O-])c1)C(=O)c1ccc(Br)cc1 | 2 | 7 | 5 | 0 | -10 | 49 | ·
Oc1ccc(CCNc2ncnc3ccc(Cl)cc23)cc1 | · | · | 23* | · | 42 | -14 | 10
O=C(Nc1nc(-c2ccccn2)cs1)Nc1ccc(F)cc1F | · | · | 50* | · | -3 | 39 | 47*
O=C(Nc1ccc(N2CCN(C(=O)c3cccs3)CC2)cc1)c1ccc([N+](=O)[O-])o1 | · | · | 101* | · | 47 | 106* | 96*
COc1ccccc1NC(=O)c1ccc(NC(=O)Cc2n[nH]c(=O)c3ccccc23)cc1 | -7 | · | 25* | 6 | -5 | 54 | 17
Cc1[nH]n(-c2ccc(Br)cc2)c(=O)c1/C=N/NC(=O)c1ccccc1 | · | · | 65* | · | 44 | 47 | 60*
CCCc1ccc2oc(C(=O)N3CCC(C(N)=O)(N4CCCCC4)CC3)c(C)c2c1 | · | · | 1 | · | -24 | 4 | ·
COc1ccccc1-c1c(C#N)c(N)nc2c1CCc1ccccc1-2 | 8 | -3 | 24* | 12 | 16 | -196 | 19
O=C(Nc1cccc(NC(=O)c2ccc([N+](=O)[O-])o2)c1)c1ccco1 | · | · | 99* | · | -9 | -66 | 35*
O=C(CN1C(=O)C2CCCCC2C1=O)Nc1nc(-c2ccccn2)cs1 (stereo unspecified) | 1 | 39 | 41* | 5 | 25 | 46 | 14
CCC(=O)NCCc1nc2cc(NC(=O)c3ccco3)ccc2n1C | · | · | -2 | · | -48 | -73 | ·
CCn1c(/C=C/Nc2ccccc2)[n+](CC)c2ccc(Cl)cc21 | 12 | 3 | -8 | 6 | -5 | -46 | ·
Cc1cccc(CN2CCC(Oc3ccc(C(=O)N4CCCC4)cc3)CC2)n1 | · | · | -5 | · | -24 | 3 | ·
COc1ccc(OCC(=O)Nc2ccccc2N2CCCCC2)cc1 | · | · | 70* | · | 56 | 21 | 42*
COc1ccc(S(=O)Cc2ccc(C(=O)N3CCN(c4cccc(C)c4C)CC3)o2)cc1 (stereo unspecified) | · | · | 32* | · | 25 | 36 | 37*
Cc1cc(O)c(C2=Nc3ccccc3SC(c3ccc(Cl)cc3)C2)c(=O)o1 (stereo unspecified) | 2 | -112 | 0 | -2 | -17 | -261 | ·
O=Cc1cccnc1SCc1ccccc1 | · | · | · | · | · | -39 | ·
Cc1ccc(S(=O)(=O)c2nc(-c3ccccc3Cl)oc2N(C)C)cc1 | · | · | 24* | · | 6 | 14 | 16
O=C(N/N=C/c1ccc(O)cc1)Nc1cccc2nsnc12 | 26 | 12 | 81* | 2 | -26 | -73 | 91*
SMILES | BaF3 parental | APP transl inh | IEC-6 tox | Ba/F3 V617F tox | KLF5 inhibitor | aSyn UTR inh | IEC-6 tox confirm
CCn1c(C)c(C)c2cc(C(=O)N3CCc4ccccc4C3)ccc21 | · | · | 46* | · | -4 | -6 | 30*
COC(=O)c1ccc2nc(C)cc(Nc3ccc(N(C)C)cc3)c2c1 | 6 | 0 | 2 | 4 | 17 | -4 | ·
O=C(c1c[nH]c2ccccc12)C(Cl)c1ccccc1 (stereo unspecified) | · | · | 33* | · | 18 | -11 | 13
COc1ccc(C2NC(c3ccc(OC)cc3)C(C)C(=O)C2C)cc1 (stereo unspecified) | · | · | 7 | · | -24 | 0 | ·
Cc1cc(C)c2nc(Cl)c(C3NC(=O)c4ccccc4N3)cc2c1 (stereo unspecified) | 5 | -11 | 0 | -1 | -25 | 20 | ·
CCCc1nc2n[nH]c(N)c2c2c1CCC2 | 0 | 6 | 7 | 1 | 1 | 29 | ·
CCC[C@@H](CNC)NC[C@H](Cc1ccccc1)NCCCCc1ccccc1 | · | · | 24* | · | -22 | -16 | 101*
CCC(C)n1c(SCC(=O)NC(=O)c2cccn2C)nc2ccccc2c1=O (stereo unspecified) | 3 | -14 | 33* | 4 | 21 | -27 | 29*
O=[N+]([O-])c1cccc(-c2noc3c2-c2nc(Cc4cccc5ccccc45)sc2CC3)c1 | · | · | · | · | · | -18 | ·
Clc1cccc(Cl)c1C[n+]1ccc2ccccc2c1 | · | · | 0 | · | 2 | -8 | ·
CCCCn1c(N)c(N(CC)C(=O)c2ccccc2F)c(=O)[nH]c1=O | · | · | 0 | · | -20 | 7 | ·
C[N+](C)(CC#Cc1ccccc1)CC(=O)c1ccccc1 | 11 | -16 | -2 | -1 | -9 | -12 | ·
COc1cc(/C=C/c2nc3ccccc3c(=O)[nH]2)cc(OC)c1OC | · | · | 61* | · | 32 | -84 | 71*
COc1ccc(S(=O)(=O)N(C)c2ccc(OC(=O)C(C)Oc3ccc(F)cc3)cc2)cc1 (stereo unspecified) | · | · | · | · | · | -11 | ·
CC(=O)Nc1ccc(C(=O)OCCC(C)C)cc1 | 7 | -6 | 25* | -1 | -52 | -31 | 23*
CCOc1ccc(N2C(=O)C(CC(=O)Nc3ccc(F)cc3)N(Cc3ccccn3)C2=S)cc1 (stereo unspecified) | 7 | 18 | 4 | -1 | 0 | 8 | ·
Cc1c(NC(=O)c2ccc([N+](=O)[O-])o2)cccc1-c1nc2ncccc2o1 | · | · | 100* | · | 14 | -228 | 22
NS(=O)(=O)c1ccc(NNC(=O)c2ccc(F)cc2F)cc1 | -4 | · | -4 | 2 | -37 | 3 | ·
CN(C)CCCNS(=O)(=O)c1ccc(N2CCN(Cc3ccc4c(c3)OCO4)CC2)c([N+](=O)[O-])c1 | · | · | 6 | · | -2 | -8 | ·
O=C(Nc1ccc(N2CCN(C(=O)c3cccs3)CC2)cc1)c1ccco1 | · | · | 0 | · | -9 | -11 | ·
CCOC(=O)Nc1nc(-c2ccccc2)c(C(=O)c2ccc(Cl)cc2)s1 | 77* | 94* | 86* | 73* | 59 | 114* | 57*
CCN(CC)CCCNC(=O)c1cc2c(=O)n(CC)c3ccccc3c2s1 | · | · | 26* | · | -13 | -107 | 11
COc1ccc(/C=C/C(=O)c2cc(F)ccc2OC(=O)c2ccc(OC)c(OC)c2)cc1OC | 3 | -4 | 0 | 2 | -22 | 9 | ·
CS(=O)(=O)Cc1cc(N2CCCC2)nc(-c2ccccc2)n1 | 1 | 5 | -6 | -4 | 0 | -7 | ·
COc1cc(/C=C2\SC(=S)N(CCC(=O)Nc3ccccc3)C2=O)cc(OC)c1OC | 4 | -12 | -2 | 0 | -56 | 13 | ·
CCOC(=O)C1(CCCc2ccccc2)CCN(C(=O)CCOC)CC1 | 1 | -7 | 1 | 3 | 1 | 14 | ·
COc1ccc(NC(=O)c2ccc(Oc3ncccn3)cc2)cc1 | 2 | -19 | 3 | 0 | -77 | -84 | ·

High-throughput results (PubChem)
